Only a selection was taken, and hits are over-represented in it overall.
Pf Dd2 inh – qHTS Primary assay for Inhibitors of Plasmodium falciparum Dd2 growth in vitro; P. falciparum Dd2 growth, SYBR Green, 72 h; Potency, µM (series often up to 28.9 µM), for inactives: at the top dose activity, negative = inhibition, most hits filed as inhibitors; actives 4.3% (n = 120,000); AID 1347417, 2020; active means well fitted inhibition curve with a large enough effect;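 further: plate controls were DMSO vehicle for no effect and reference drug for full effect; nearly all actives have a fitted effect of over 65% in size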
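Readout: SYBR Green fluorescence, 485 nm excitation, 535 nm emission, after ~16 h lysis at 37C. Before that, Dd2-infected red cells (2.5% hematocrit) grew 72 h with compound, 29 uM top final concentration.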
The depositor's hits bear a star; i = inactive; [ ] = remark or other dose. Potency means the concentration at half of the fitted maximal effect.

SMILES	Pf Dd2 inh
O=C(Nc1cc(F)cc(F)c1)N1CCC(CCNC(=O)C2(c3ccccc3)CC2)CC1	-21%
CN(Cc1ccccc1)C(=O)[C@H]1O[C@H](CCN2CCN(c3ccccc3)CC2)CC[C@@H]1O	4.5µM*
CCc1noc(-c2ccn3c(CNC(=O)CCC4CCCC4)nnc3c2)n1	i
O=C(NC1CCCCC1)c1cc2c(s1)CCN(C(=O)c1ccc(F)cc1)C2	i
COc1cccc(-c2cc(C3CCN(S(=O)(=O)c4ccc(F)cc4F)CC3)[nH]n2)c1	7.1µM*
CCN1c2cc(C(=O)NCc3ccccc3OC)ccc2C(=O)N2CCCCCC21 (centres undefined)	5µM*
O=C(CN1CCOC1=O)N1CCC2(CCC(=O)N(CCCn3ccnc3)C2)CC1	-15%
CCCC1(CO)CCCN(Cc2cn3ccc(C)cc3n2)C1 (centres undefined)	10µM*
Cc1cc2nc3n(c(=O)c2n1CC(=O)Nc1cccc(C#N)c1)CCCCC3	-24%
Cc1cc(F)ccc1NC(=O)c1csc2c1CCC(C)C2 (centres undefined)	4.5µM*
CC(=O)N1CCC2(CC1)OC(=O)N(Cc1ccccc1F)C2(C)c1ccccc1 (centres undefined)	i
CN1CCCC1c1nc(C2CN(S(=O)(=O)Cc3ccccc3F)C2)no1 (centres undefined)	3%
Cn1ccnc1-c1ccc(N2CCCC(CO)(Cc3cccc(Cl)c3)C2)nn1 (centres undefined)	5µM*
Cc1cc(C)c(NC(=O)CSC2=Nc3ccccc3C3=NC(CC(=O)NCc4cccs4)C(=O)N23)c(C)c1 (centres undefined)	13µM*
COc1cncc(Nc2ncc(-c3cccnc3)c3c2OCC3)c1	-12%[44.1 µM]
CC(C)c1ccc(CC(=O)N2CCCc3ncc(C(=O)Nc4ccccc4)cc32)cc1	-8%[44.1 µM]
O=C(CC[C@H]1NC(=O)c2ccccc2NC1=O)NCCn1cnc2ccccc21	-5%
Cc1c(C(=O)Nc2cccc(C(F)(F)F)c2)sc2nc3n(c(=O)c12)CCCC3	10µM*
CNC(=O)[C@@H]1C[C@@H](n2cc(CNC(=O)Nc3cc(C)ccc3C)nn2)CN1	0%
Cc1cc(Nc2cccc(Cl)c2)nc2ccc(NC(=O)c3cncc(Br)c3)cc12	2.8µM*
COc1cccc(CN2CCCC3(C2)NC(=O)c2ccccc2O3)c1 (centres undefined)	16µM*
CC(C)C(=O)N1CCN(c2nc3c(s2)CC(C(=O)NCCc2cccs2)CC3)CC1 (centres undefined)	-16%
CCOc1ccccc1NC(=O)N1CCCC(Cn2cnc3cccnc32)C1 (centres undefined)	i
COCCN1C(=O)c2ccccc2C(C(=O)NCCc2ccccc2)C12CCCC2 (centres undefined)	-20%
Cc1noc(C)c1S(=O)(=O)N1C[C@@H](F)C[C@H]1C(=O)N1CCc2ccccc2C1	i
SMILES	Pf Dd2 inh
CC(=O)Nc1ccc(S(=O)(=O)N2CCC(CCC(=O)Nc3cccc(C)c3)CC2)cc1	-29%
Cc1nc(CCNC(=O)C2CNCCO2)sc1C (centres undefined)	-19%
Cc1ccc(NC(=O)N2CCC(CCNC(=O)Cc3cccc(F)c3)CC2)cc1	i
COc1ccc2nc([C@H]3CCN(C(C)C)C3)[nH]c2c1	32µM*
N#Cc1ccc(S(=O)(=O)N2CCC(Cc3nc(-c4cccnc4)n[nH]3)C2)cc1 (centres undefined)	i
Cc1ccc(NC(=O)Cn2ccn3nc(-c4ccccc4)c(CO)c3c2=O)c(C)c1	i
CCCN(CC1CCOC1)C(=O)Nc1cccc(SC)c1 (centres undefined)	38%[5.79 µM]
O=C(O)c1ccc(CN2Cc3[nH]cnc3C[C@H]2c2nc(-c3ccc(F)cc3)no2)cc1	-23%[44.1 µM]
Cc1ccc(C2Cn3nnc(C(=O)NCc4ccc(F)cc4)c3CO2)cc1 (centres undefined)	i
COc1cccc(-c2ccc(NC(=O)C3CCCN3C(=O)Cn3cccn3)cc2)c1 (centres undefined)	-10%
Cc1cccc(N2CCN(c3nccc(-c4ccccn4)n3)CC2)n1	-14%
CC[C@@]1(O)CCN(c2nc(N)c3cc(OC)c(OC)cc3n2)C[C@H]1O	-5%
CC(C)(C)CC(=O)N1CCCC(C(=O)Nc2cccc(-c3ccc(F)cc3)c2)C1 (centres undefined)	-18%
CC(=O)N1C[C@@H]2CCCN3CCC[C@@H]([C@H]23)[C@H]1CCCC(=O)N(C)Cc1ccc(N2CCOCC2)cc1	-18%
CCOCC(=O)N1CCCC(c2nc(-c3ccccc3)no2)CCNC(=O)CC1 (centres undefined)	14%
CN1CCC(NC[C@H]2COCc3nc4cc(S(C)(=O)=O)ccc4n32)CC1	18%[44.1 µM]
CCCN(CCC)CCNC(=O)C1CCN(c2nc3ccc(CC)cc3s2)CC1	7.1µM*
N#CC1CCN(C(=O)c2nc(-c3ccc(F)cc3)c3cnccn23)CC1	i
Cc1ccc(CSCC(=O)N2CCN(c3ccc(F)cc3)CC2)cc1	19%
CCn1cc(C(=O)NCc2ccc(C)cc2)c(=O)c2cc(S(=O)(=O)N3CCC(C)CC3)ccc21	2%
Cc1ccc(C)c(NC(=O)C2CCCN(c3ncnc4onc(C)c34)C2)c1 (centres undefined)	-25%
Cc1ccc(NC(=O)CN2C(=O)c3ccccc3Sc3ccc(C(=O)N4CCOCC4)cc32)cc1C	-25%
O=C1CC(c2ccccc2)N(C(=O)c2cccs2)CCCCCCN1 (centres undefined)	-27%
CC(C)Oc1cccc(-c2n[nH]c3c2CC(=O)N(Cc2ccccn2)C3)c1	-2%[44.1 µM]
CN1CCCN(C(=O)CCc2ccccc2)c2ccccc21	i
SMILES	Pf Dd2 inh
Cc1c(CC(=O)NC2CCOCC2)c2c(n1Cc1ccc(F)cc1)CCCC2=O	-13%
COc1ccc(C(=O)N2CCCCCCN(C)C(=O)[C@@H]3CCC[C@@H]32)cc1	-2%
C[C@H]1[C@@H]2[C@H]3OC(=O)[C@@H](C)[C@@H]3CC[C@@]2(C)CC[C@@H]1NC(=O)C1CCCCC1	i
CN(C)C(=O)c1c(NC(=O)c2ccccc2F)sc2c1CCCC2	6%
O=C(O)CCCC(=O)N1Cc2ccccc2CC2(CCCN(Cc3ccccc3)C2)C1 (centres undefined)	-2%
CN1CCC(OC2CCN(C(=O)c3ccccn3)CC2)CC1	55%
c1ccc(-c2ccc3ncc(Nc4ccc5c(c4)OCCO5)n3n2)cc1	i
CN(C)[C@@H]1CN(C(=O)C2CCC2)CC[C@]1(O)c1ccccc1	i[5.79 µM]
Cc1ccc(NC(=O)C2CC(=O)N(c3n[nH]c4cc(Br)ccc34)C2)c(C)c1 (centres undefined)	4%
Cc1ccc(NC(=O)c2cnc(N3CCCCC3)c3ccccc23)cc1Cl	-22%
COc1ccc(C(=O)NC(c2ccc(Cl)cc2)c2cc(Cl)c3cccnc3c2O)cc1 (centres undefined)	2.8µM*
Cn1c(=O)c2c(-c3ccccc3Br)n(CCc3ccccc3)cc2n(C)c1=O	-20%
COCCCn1c(C)cnc1C1CCN(C(=O)NCc2ccc(C)cc2)C1 (centres undefined)	-6%
Cc1cn2cc(CNC(=O)c3ccc(CN4CCCN(C)CC4)[nH]c3=O)nc2s1	-16%
CCC(=O)N1CCC(n2c(C)cnc2-c2ccccc2)CC1	-7%
CCOc1ccccc1NC(=O)Cn1cccc1-c1nc(-c2ccc(F)cc2)no1	10µM*
Cc1cc(Nc2ncncc2-c2nc(-c3ccccc3)no2)ccc1F	i
Cc1cccc(C(=O)N2CC(Oc3ccc(-c4nc(-c5ccccc5)no4)cc3)C2)c1	i[5.79 µM]
O=C1CC2(CCN([S+](=O)([O-])c3cccc(C(F)(F)F)c3)CC2)Oc2ccccc21	i
O=C(c1cccc(Cl)c1)N1CCC(c2nc3c(nnn3Cc3ccc(F)cc3F)c(=O)[nH]2)CC1	2µM*
Cc1ccc(-c2cc(N3CCCN(C(=O)Cc4ccc(F)cc4)CC3)n[nH]2)cc1C	i

Source: PubChem (National Center for Advancing Translational Sciences (NCATS))
